Bioassay records deposited in PubChem by several laboratories.
In the library only some 7.8% were active in any assay of this set; here they are far more common.
sEH inhibitor – soluble epoxide hydrolase (human) inhibition; P34913; recombinant human sEH enzymatic activity assay; inhibition, % at 2 µM; actives 0.34% (n = 91,000); AID 707; in the data active means inhibition above about 80%
Target sequence (P34913 whole entry, looked up): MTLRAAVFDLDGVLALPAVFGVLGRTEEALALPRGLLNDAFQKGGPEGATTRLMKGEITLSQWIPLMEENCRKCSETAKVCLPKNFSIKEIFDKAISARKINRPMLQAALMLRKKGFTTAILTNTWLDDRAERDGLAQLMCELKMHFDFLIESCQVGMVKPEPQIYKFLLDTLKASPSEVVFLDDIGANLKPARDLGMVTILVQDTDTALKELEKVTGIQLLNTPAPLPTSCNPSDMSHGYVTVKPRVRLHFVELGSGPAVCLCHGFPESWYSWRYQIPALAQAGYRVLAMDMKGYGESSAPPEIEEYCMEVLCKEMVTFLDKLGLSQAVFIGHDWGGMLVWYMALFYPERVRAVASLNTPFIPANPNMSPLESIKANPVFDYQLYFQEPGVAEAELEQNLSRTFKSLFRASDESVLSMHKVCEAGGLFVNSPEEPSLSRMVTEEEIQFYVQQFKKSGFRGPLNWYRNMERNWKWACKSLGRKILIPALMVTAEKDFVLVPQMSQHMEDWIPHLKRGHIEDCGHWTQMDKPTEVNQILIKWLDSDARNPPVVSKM
sEH act – soluble epoxide hydrolase (human) activation; P34913; purified human sEH enzymatic activity, activator screen; activation, % at 2 µM; actives 0.04% (n = 91,000); in the data active means activation above about 37%
PostGolgi yeast – growth inhibition of a yeast mutant, post-Golgi transport screen | post-Golgi transport phenotypic cell assay | inhibition, % at 10 µM | actives 0.9% (n = 98,000);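 further: yeast cells grown in 1536-well plates; yeast grown about 18 h at 30C before absorbance read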
Cav32 inh – blocks human Cav3.2 T-type calcium channel. O95180. Cav3.2-expressing cells, Fluo-4 calcium fluorescence FDSS; hits give low values. B-score at 10 µM. actives 4% (n = 100,000). AID 449739;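 active means single-dose well whose peak fluorescence ratio is a statistical outlier from its plate by either plate-standardised score or position-corrected B-score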
PostGolgi ctrl – inhibits growth of the yeast control strain. inhibition, % at 10 µM. efflux-deficient yeast background strain, growth absorbance A615, 16 h. AID 738. actives 5% (n = 98,000)
A number is an active result; . = inactive; / = not tested or not shown. Unless noted, no stated cut-off is given here; in the data, active means inhibition above about 30%; inactive means the rest.

SMILES	sEH inhibitor	sEH act	PostGolgi yeast	Cav32 inh	PostGolgi ctrl
COc1cc(NS(=O)(=O)c2ccc(OC)c(C)c2C)c(OC)cc1Cl	.	.	.	-7.4	36
CCCN(CCC)C(=O)CSc1nc2ccccc2c(=O)n1CC1COc2ccccc2O1 (centres undefined)	.	.	.	-5.9	.
CCOC(=O)N1CCN(C(=O)c2ccc3c(=O)n(Cc4ccc(OC)cc4)c(=S)[nH]c3c2)CC1	.	.	.	-4.1	.
COc1ccccc1N1CCN(C(=O)C2CC=CCC2C(=O)O)CC1 (centres undefined)	.	.	.	.	.
Cc1ccc(NC(=S)NNC(=O)c2cn(C)nc2C)cc1	.	.	.	.	.
O=C1c2ccccc2NC(c2ccccn2)N1c1ccccc1F (centres undefined)	.	.	/	.	/
O=C1CC(SCCc2nc3ccccc3[nH]2)C(=O)N1c1ccc(Cl)cc1 (centres undefined)	.	.	.	-6.5	.
O=C(c1cc2ccccc2oc1=O)N(Cc1ccccc1)Cc1ccc2c(c1)OCO2	.	.	/	-6.15	/
COc1ccc(C(=O)Nn2cnc3scc(-c4cccs4)c3c2=O)c(O)c1	.	.	.	-9.05	.
C=CCc1cc(C)ccc1OCC(O)CN1CCN(c2ccccc2)CC1 (centres undefined)	.	.	.	-4.6	.
COC(=O)c1ccc(C)c(NS(=O)(=O)c2ccc(OC)cc2)c1	.	.	.	.	.
NS(=O)(=O)c1ccc(Nc2nc(-c3ccc(O)cc3O)cs2)cc1	.	.	.	.	.
O=C(NCCc1ccccc1)[C@@H]1CC=C[C@@H]2CCN(Cc3ccc(Cl)c(Cl)c3)C(=O)[C@@H]21	/	/	/	.	/
O=C(CCC(=O)OCC(=O)c1cccc([N+](=O)[O-])c1)Nc1ccccc1Cl	.	.	.	.	.
Clc1ccc(OCc2nn3c(C4CCCCC4)nnc3s2)cc1	.	.	.	.	42
COc1cc2c(cc1NC(=O)C(c1ccccc1)c1ccccc1)CCCC2	.	.	.	-6	.
O=c1c2ccccc2c(/C=N/c2ncn[nH]2)c(O)n1Cc1ccccc1	/	/	.	.	30
O=C(c1cn(-c2ccccc2)nc1-c1cccs1)N1CCOCC1	.	.	.	.	.
CCCCN1C2CCCC1CC(NC(=O)C1CCCCC1)C2 (centres undefined)	.	.	/	.	/
CCOc1ccccc1N1CCN(C(=O)c2ccncc2)CC1	.	.	.	/	.
Cc1cc(C)c(S(C)(=O)=O)c(Oc2ccc(C(C)(C)C)cc2)n1	.	.	.	/	.
CCOC(=O)CN1C(=O)c2ccccc2C1=O	.	.	.	.	.
O=C(c1ccco1)N1CCN(c2nc(C3CC3)nc3c2nnn3Cc2ccccc2Cl)CC1	.	.	/	.	/
Cc1cc(NC(=O)CSc2nnc(COc3cccc(C)c3C)n2Cc2ccco2)no1	.	.	.	.	.
CCC1Oc2ccc(C)cc2N(CC(=O)N(Cc2ccncc2)Cc2ccco2)C1=O (centres undefined)	.	.	/	.	/
SMILES	sEH inhibitor	sEH act	PostGolgi yeast	Cav32 inh	PostGolgi ctrl
COc1ccc(Br)cc1C(=O)Nc1cc(C)cc(C)c1	.	.	.	.	.
CCCNC(=O)c1ccccc1NC(=O)c1ccccc1N(C)S(=O)(=O)c1ccc(C)cc1	/	/	/	-4.69	/
Cc1nc2c(C#N)c(C)[nH]n2c(=O)c1Cc1ccccc1	.	.	.	/	37
CC1(C)Cc2ccccc2C(N)=C1C#N	.	.	.	.	.
COc1ccc2c(c1OC)C(=O)N1c3cccc(Cl)c3C(=O)OC21 (centres undefined)	.	.	.	-4.31	.
CC1CCCC(C)N1c1nnc(NC(=O)c2cc(-c3ccc(Br)cc3)on2)s1 (centres undefined)	/	/	.	/	31
CC(Sc1nnc2ccccn12)C(=O)Nc1ccc(Cl)cn1 (centres undefined)	/	/	.	.	.
Cc1cccc(COCC(Cc2ccccc2)N2CCN(C(=O)c3cc(Cl)cc(Cl)c3)CCC2=O)c1 (centres undefined)	/	/	/	-3.38	/
O=C(Cn1cnc2c(nnn2Cc2ccc(Cl)cc2)c1=O)NCc1ccco1	.	.	.	.	.
O=[N+]([O-])c1ccc(-c2nc3ccc([N+](=O)[O-])cc3[nH]2)cc1	.	.	.	.	.
COc1cccc(NC(=O)CSc2nnc(Cc3cccs3)n2-c2ccc(C)cc2)c1	.	.	.	.	.
Cc1cc(C)nc(NC(=O)COc2cc(Cl)cc(Cl)c2)n1	.	.	.	.	32
Cc1cc(NC(=O)CSc2cn(CCNC(=O)c3ccccc3)c3ccccc23)no1	.	.	.	.	.
O=C(/C=C/c1c(Cl)cccc1Cl)N1CCN(c2ncccn2)CC1	.	.	.	-4.3	.
CCN(c1cccc(C)c1)c1nc2ccsc2c(=O)s1	.	.	.	.	.
CCCCN(CCCC)S(=O)(=O)c1ccc(SCC(=O)OCC)c([N+](=O)[O-])c1	.	.	.	-3.07	.
O=C(O)CCCNC(=O)OCc1ccccc1	.	.	.	.	.
CCOC(=O)c1c(C)oc2cc(Br)c(O)c(Br)c12	/	/	.	.	52
COc1ccccc1NC(=O)N1c2ccc(F)cc2CCC1C (centres undefined)	.	.	.	-5.1	.
CN(C)/C=C(/C#N)C(=O)c1cccc(Oc2ccc(C(C)(C)C)cc2)c1	.	.	.	.	50
O=C(CSc1nc(Nc2ccccc2)nc(N2CCOCC2)n1)N1CCc2ccccc21	.	.	.	.	53.6
CCCC(=O)O[C@H]1C[C@@H](C)N(C(=O)c2ccccc2)c2ccc(C)cc21	.	.	.	-7.97	38.9
C#CCOCCOCCOCCNc1nc(N2CCN(C(=O)[C@H]([C@@H](C)CC)n3cc([C@@H](N)CC(C)C)nn3)CC2)nc(N2CCN(C(=O)[C@H]([C@@H](C)CC)n3cc([C@@H](N)CC(C)C)nn3)CC2)n1	/	/	/	.	/
O=C(NCCCO)NC12CC3CC(CC(C3)C1)C2	.	.	.	.	.
Cc1ccc(Cl)cc1N1CCN(C(=O)C2CCN(S(=O)(=O)c3c(C)nn(C)c3C)CC2)CC1	.	.	.	/	41
SMILES	sEH inhibitor	sEH act	PostGolgi yeast	Cav32 inh	PostGolgi ctrl
O=S1(=O)C=C(Sc2nnc(-c3ccccc3)o2)c2ccccc21	/	/	88	/	31
Cn1c(-c2ccccc2)cc2c3no[n+]([O-])c3ccc21	.	.	74	.	94
O=C(c1ccc(Cl)cc1)N1CCC(O)(CSc2ccc(Cl)cc2)CC1	/	/	.	-6.5	45
Cc1nn(Cc2ccc(Cl)c(Cl)c2)c(C)c1NC(=O)c1sc2ccccc2c1Cl	.	.	.	-8.1	.
COc1ccc(Nc2ncc(C(=O)O)c3ccccc23)cc1	.	.	.	.	.
CC(C)(C)OC(=O)N1CCN(c2ccc(CNC(=O)c3ccc(Cl)cc3)cc2)CC1	.	.	.	.	.
CN1CCN(CC(=O)N2c3ccccc3C(C)(c3ccccc3)CC2(C)C)CC1 (centres undefined)	.	.	.	.	35.7
CC1(C)Oc2ccc(C(=O)N3CCOCC3)cc2N(CC(=O)N2CCOCC2)C1=O	/	/	.	.	.
Cc1ccc(C(=O)NCc2ccc(Cl)c(Cl)c2)o1	.	.	.	.	.
COc1ccc([C@H]2/C=C\CN(C(=O)C3CC3)[C@@H](C)C(=O)N2Cc2ccc(F)cc2)cc1	/	/	/	.	/
COc1ccc(-c2cc(O)cc(O)c2)cc1	.	.	.	.	.
Cn1nc(C(F)(F)F)c2cc(NC(=O)OCc3ccc(C(C)(C)C)cc3)sc21	.	.	.	.	38
